Measurements taken from PubChem BioAssay (NCI).
The panel holds about 83,000 compounds, 20% with a hit somewhere; the sample as a whole holds those more often.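 Interpretation: 100, growth as untreated; towards 0, rising growth inhibition; 0, no net growth; 0 to -100, cell death. Compounds scoring below 10 were considered active.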 A number with no mark means an inactive call. Activity calls are given as the source filed them.

Tests used:
Assay in all cases: NCI-60 one-dose screen, 48 h (100 = growth as untreated, 0 = no growth, -100 = all killed)
[1] = system: NCI-H23 lung; settings: 10 µM unless noted
[2] = system: NCI-H226 lung; settings: 10 µM unless noted
[3] = system: NCI-H322M lung; settings: 10 µM unless noted
[4] = system: HOP-62 NSCLC; settings: 10 µM unless noted
[5] = system: NCI-H460 lung; settings: 10 µM unless noted
[6] = system: HOP-92 NSCLC; settings: 10 µM unless noted
[7] = system: NCI-H522 lung; settings: 10 µM unless noted
[8] = system: A549/ATCC NSCLC; settings: 10 µM unless noted
[9] = system: 786-0 renal; settings: 10 µM unless noted
[10] = system: COLO 205 colon; settings: 10 µM unless noted
[11] = system: DU-145 prostate; settings: 10 µM unless noted
[12] = system: K-562 leukemia; settings: 10 µM unless noted
[13] = system: MALME-3M melanoma; settings: 10 µM unless noted
[14] = system: MDA-MB-231 breast; settings: 10 µM unless noted
[15] = system: RXF 393 renal; settings: 10 µM unless noted
[16] = system: SF-268 CNS; settings: 10 µM unless noted
[17] = system: SF-295 CNS; settings: 10 µM unless noted
[18] = system: SF-539 CNS; settings: 10 µM unless noted
[19] = system: UACC-257 melanoma; settings: 10 µM
[20] = system: M14 melanoma; settings: 10 µM unless noted

Row | Compound | growth [1] [%] | growth [2] [%] | growth [3] [%] | growth [4] [%] | growth [5] | growth [6] [%] | growth [7] | growth [8] [%] | growth [9] [%] | growth [10] | growth [11] [%] | growth [12] | growth [13] | growth [14] [%] | growth [15] | growth [16] [%] | growth [17] [%] | growth [18] | growth [19] | growth [20]
1 | CCOC(=O)c1c(NC(=O)c2ccc(C(C)(C)C)cc2)sc2cc(OCCN3CCCCC3)ccc12 | 88.6 | 101 | 83.1 | 91.1 | 13.9% | 66.1 | 96.8% | 77 | 75.5 | 25.6% | 71.5 | 16% | 97% | 70.1 | 68.1% | 90.6 | 99.7 | 82.1% | 100% | 89.3%
2 | CCN1C(=O)N(CC)C2C1NN=C1SC(c3ccccc3)=CC(=O)N12 (stereo not given) | 33 | 40.4 | 50.6 | 30.7 | 6.45% (active) | 44.3 | -42.6% (active) | 36.3 | 37.6 | -40.3% (active) | 26 | 11.7% | 46.7% | 38.8 | -11.1% (active) | 62.4 | 11.1 | -8.38% (active) | 63.6% | 5.39% (active)
3 | C/C(=C(/C)C1CC1CCN(C(=O)c1ccccn1)S(=O)(=O)c1ccc(C)cc1)C1CCCCC1 (stereo not given) | 84.2 | 97 | 105 | 102 | 100% | 104 | 85.1% | 97 | 95.5 | 108% | 98.9 | 96.8% | 104% | 91.5 | 115% | 97.5 | 90.4 | 99.4% | 96.7% | 101%
4 | CC(=O)Nc1cccc(-n2cnc3cc(-c4ccc(O)cc4)ccc32)c1 | 47.8 | 37.9 | 56.6 | 38.4 | 15.9% | 49.5 | -29.8% (active) | 50.4 | 45.6 | 66.3% | 27.9 | 8.67% (active) | 73.7% | 61.1 | -6.91% (active) | 46.2 | 17.1 | -5.03% (active) | 79.6% | 53.2%
5 | CCN1CCN(c2cc(C(=O)Nc3nc4ccc(Oc5ccnc(C(=O)NC)c5)cc4s3)cc(C(F)(F)F)c2)CC1 | 89.6 | 90.8 | 95 | 104 | 46.4% | 91.1 | 78.7% | 86.5 | 70 | 59.9% | 85.8 | 55.3% | 75.7% | 86.2 | -15.6% (active) | 92.7 | 83 | 92.9% | 94.2% | 67.7%
6 | CC(=O)c1sc(Nc2cccc(Nc3nc(C)c(C)s3)c2)nc1C | 63.2 | 65.4 | 61.7 | 77.8 | 45.6% | 63.6 | 46.2% | 65.8 | 55.7 | 77.7% | 45.4 | 40.9% | 69.8% | 80.7 | 47% | 71.1 | 86.5 | 72.2% | 88.7% | 51.3%
7 | C/C(=C(/c1ccc(O)cc1)c1ccc(OCCN(C)C)cc1)c1ccc(Cl)cc1 | 56.8 | 89.4 | 48 | 67.4 | 15% | 32.5 | 57.8% | 56.4 | 50.2 | -88.7% (active) | 65.2 | 0.0711% (active) | -47.9% (active) | 31.1 | 30.3% | 61.8 | 80.9 | -18.4% (active) | -66.6% (active) | -70.7% (active)
